This is an account of results in PubChem BioAssay (NCATS).

The structures appear in SMILES notation. Results filed as inconclusive are left out. The source made the active and inactive calls. Unless noted, calls follow the shape of the dose curve; as a rule, active = well fitted curve in the direction sought with a large enough effect; inconclusive = small, poorly fitted or top-dose-only effect, or another doubt; inactive = no such curve, though single readings can be large; an effect the other way counts as inactive or inconclusive.

The target of test [1] is Glucocorticoid receptor (Homo sapiens) (UniProt P04150). As to the kind of experiment: GR-GFP Redistribution (AID 450;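 active = compounds whose dose series gives a full or clear partial fitted curve of increased nuclear translocation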; also: potency is read from the fitted curve at half-maximal effect). As to conditions: U2OS GR-GFP nuclear translocation, laser cytometry, 2 h.
Test [2] shares this target. As to the kind of experiment: GR-EFC Redistribution (AID 451; calls by dose curve; also: potency is read from the fitted curve at half-maximal effect). The note with it: CHO-K1 GR-EFC translocation, beta-gal luminescence, 2 h. A digest of the protocol: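 CHO-K1 cells stably expressing nuclear-localized β-gal enzyme acceptor and GR fused C-terminally to the enzyme donor fragment; ligand-driven nuclear translocation restores β-gal by complementation. Compounds titrated up to 46 uM final, 2 h at 37 °C; luminescence read.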

Test [3] concerns the target Mitogen-activated protein kinase 10 (Mus musculus) (UniProt Q61831). As to the kind of experiment: JNK3 AlphaScreen Assay (AID 530; active = well fitted curve in either direction with a large enough effect, not every such curve was filed as active;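 also: kinase came from lysate of stimulated human HepG2 cells; signal reports phosphorylation of biotinylated GST-cJun 1-79 at Ser73 with 10 µM ATP; % is scaled to controls: 0 for no effect and ±100 for the full control effect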). A digest of the protocol:
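JNK3 came from HepG2 lysates pre-activated with IL-1beta and TNF-alpha and phosphorylated biotinylated GST-cJun (1-79) at 10 uM ATP, pH 7.6, room temperature. Compounds were titrated. AlphaScreen signal used anti-phospho-cJun (Ser73) antibody.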

In test [4] the target is Cytochrome P450 3A4 (Homo sapiens) (UniProt P08684). As to the kind of experiment: qHTS Assay for Inhibitors and Substrates of Cytochrome P450 3A4 (AID 884). Also: potency is read from the fitted curve at half-maximal effect; nearly all actives have a fitted effect of over 50% in size. A digest of the protocol:
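20 nM human CYP3A4 with 25 uM Luciferin-PPXE (at KM) in 200 mM KPO4, preincubated 10 min with compound; NADPH regeneration started a 60 min RT reaction. Luciferin detected by luminescence, normalized to 57 uM ketoconazole as full inhibition.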

Test [5] has the same target. As to the kind of experiment: qHTS Assay for Activators of Cytochrome P450 3A4 (AID 885). Also: nearly all actives have a fitted effect of over 65% in size. A digest of the protocol:
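Signal was normalized against complete inhibition by 57 uM ketoconazole. The reaction used 20nM CYP3A4 with 25uM Luciferin-PPXE, 10-min compound preincubation and a 60-min NADPH-supported step at RT.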

The test system of test [6] is Zika virus NS2B-NS3 protease. As to the kind of experiment: Primary screen GU AMC qHTS for Zika virus inhibitors (AID 1347154).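 Also: 0% = no-inhibitor control and -100% = no-enzyme control; nearly all actives have a fitted effect of over 70% in size.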 A digest of the protocol:
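Unlinked Zika NS2B hydrophilic domain/NS3 protease domain noncovalent complex (25 nM final) in 10 mM Tris-HCl pH 8.0, 0.01% Tween 20, with AMC peptide substrate. Fluorescence (ex 340, em 450 nm) change over 15 min, room temperature; percent inhibition fitted to 4-parameter Hill equation.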

The nature of test [7]: Counterscreen qHTS for small molecule stabilizers of the endoplasmic reticulum resident proteome: GLuc-NoTag assay (AID 1508627). Also: potency is read from the fitted curve at half-maximal effect. The procedure, abridged: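 SH-SY5Y cells stably expressing constitutively secreted GLuc (no SERCaMP tag) were pre-incubated 5 h, treated with compound for 19 h, then 100 nM thapsigargin for 4 h at 37C; medium GLuc read by coelenterazine luminescence.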

The nature of test [8]: Validation of Assay for Modulators of Lamin A Splicing (AID 1459; active = well fitted curve in the direction sought with a large enough effect in the signal ratio; the % refers to the signal ratio;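 also: cells exposed to compound for two days before reading; 0% is about no effect; ratio rise marks activators and ratio drop marks inhibitors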). The procedure, abridged:
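Dual-reporter HeLa S3 line (lamin A-EGFP minigene, DsRed2) treated with compounds 48 hrs, 0.5% DMSO final. Endpoint: EGFP/DsRed2 total intensity ratio from laser-scanning microplate cytometry.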

Test [9] in a line: qHTS Assay for Lipid Storage Modulators (AID 1519; calls by dose curve). The note with it: Drosophila S3 cells, BODIPY lipid droplet/cell ratio, laser cytometry, cells loaded with oleic acid. A digest of the protocol:
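Cells seeded at 5,000 per well were treated with compounds over a concentration series and loaded with oleic acid (400 uM, as added). Lipid droplet fluorescence (488 nm excitation, 500-530 nm channel) was read by laser-scanning cytometry and normalized to 20 uM Triacsin C.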

A short description of test [10]: Counterscreen for APE1 Inhibitors: Fluorescent Dye Displacement Validation Assay (AID 1707).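 Also: plate controls were ThO with dsDNA and no compound for no effect and ThO without dsDNA for full effect.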 The procedure, abridged:
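Compounds are scored by their ability to displace Thiazole Orange (250 nM) from a 50 nM TAMRA-tagged duplex bearing a tetrahydrofuran abasic site. Buffer is 50 mM Tris-HCl pH7.5, 50mM NaCl, 2 mM MgCl2, 0.01% Tween-20.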

Test [11] addresses Endonuclease 4 (Escherichia coli (strain K12)) (UniProt P0A6C1). As to the kind of experiment: Counterscreen for APE1 Inhibitors: qHTS Validation Assay for Inhibitors of Endonuclease IV (AID 1708). Also: % is scaled to controls: 0 for no effect and ±100 for the full control effect. The procedure, abridged: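 2 nM enzyme was preincubated with compounds for 15 min at room temperature in 50 mM Tris-HCl pH 7.5, 50 mM NaCl, 2 mM MgCl2, 1 mM DTT, 0.01% Tween-20. 50 nM THF-abasic TAMRA/BHQ-2 duplex substrate started the reaction.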

A short description of test [12]: qHTS for differential inhibitors of proliferation of Plasmodium falciparum line 7G8 (AID 1815).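 Also: potency is read from the fitted curve at half-maximal effect; parasite growth measured after three days of incubation.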
Test [13] in a line: qHTS for differential inhibitors of proliferation of Plasmodium falciparum line GB4 (AID 1816).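 Also: potency is read from the fitted curve at half-maximal effect; parasite growth measured after 72 h incubation.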 As to conditions: Potency: Plasmodium falciparum GB4 proliferation inhibition.
Test [14] can be described thus: qHTS for differential inhibitors of proliferation of Plasmodium falciparum line 3D7 (AID 1876). Also: potency is read from the fitted curve at half-maximal effect.
A short description of test [15]: qHTS for differential inhibitors of proliferation of Plasmodium falciparum line W2 (AID 1883).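 Also: potency is read from the fitted curve at half-maximal effect; parasites grown with compound for 72 h before lysis and staining.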 The note with it: Potency: Plasmodium falciparum W2 proliferation inhibition.
Test [16] in a line: qHTS for differential inhibitors of proliferation of Plasmodium falciparum line HB3 (AID 1886).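 Also: potency is read from the fitted curve at half-maximal effect; parasites grown with compound for 72 h before SYBR Green readout.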 As to conditions: Potency: Plasmodium falciparum HB3 proliferation inhibition.
Test [17] in a line: qHTS Assay for Modulators of Human Peripheral Myelin Protein 22 (PMP22) Expression/Activity (AID 1967; active = well fitted curve in the direction sought with a large enough effect in the signal ratio; the % refers to the signal ratio;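 also: 0% = untreated cells and 100% end not stated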). The procedure, abridged: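 Engineered MSC80 cells, Pmp22-promoter green and EF-alpha red luciferase reporters; 24h compound treatment at 37 °C. Concentration-response fits on green, red and ratio signals, each overlap-corrected, with %Activity normalized to untreated wells.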

Test [18] addresses Ferritin light chain (Equus caballus) (UniProt P02791). As to the kind of experiment: qHTS Validation Assay for Identification of Novel General Anesthetics (AID 2323). Also: % is scaled to controls: 0 for no effect and ±100 for the full control effect. The procedure, abridged: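 Normalized fluorescence response, scaled between free 1-AMA and 1-AMA/apoferritin complex, fitted to a four-parameter Hill equation for concentration-effect values. Binding mix: 10 uM horse-spleen apoferritin, 50% saturated 1-AMA in PBS; read 380/535 nm after 10 min.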

The target in test [19] is ATP-dependent DNA helicase Q1 (Homo sapiens) (UniProt P46063). As to the kind of experiment: qHTS Validation Assay for Inhibitors of RecQ-Like Dna Helicase 1 (RECQ1) (AID 2353).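 Also: plate controls were DMSO vehicle for no effect and enzyme-free control for full effect.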 The procedure, abridged:
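50 nM RECQ1T1 preincubated 15 min with compound in Tris pH 8.0 buffer with MgCl2, DTT, Tween-20 and 2.5 ug/ml poly(dI-dC); started with 200 nM TAMRA/BHQ-2 forked duplex and 2 mM ATP. Unwinding read as fluorescence (525/598 nm), two reads 2 h apart.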

The nature of test [20]: Validation screen for inhibitors of Lassa infection (AID 463096; calls by dose curve; also: % is scaled to controls: 0 for no effect and ±100 for the full control effect).
Test [21] in a line: Validation screen for small molecules that induce DNA re-replication in MCF 10A normal breast cells (AID 463097). Also: 0% is about no effect; nearly all actives have a fitted effect of over 60% in size. The procedure, abridged: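 Following 48 hr compound incubation (37 C, 5% CO2), MCF 10A cells receive Hoechst for 40 min at 37 C. Nuclei are then scanned (excitation 405 nm, emission 500-530 nm) for total fluorescence intensity.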
Test [22] deals with M-phase phosphoprotein 8 (Homo sapiens) (UniProt Q99549). As to the kind of experiment: qHTS Validation Assay for Inhibitors for MPP8 Chromodomain Interactions with Methylated Histone Tails (AID 488949).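 Also: AlphaScreen signal from MPP8 chromodomain bound to biotinylated H3K9me3 peptide; top concentration of the series differs between compounds; % is scaled to controls: 0 for no effect and ±100 for the full control effect; nearly all actives have a fitted effect of over 55% in size.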 A digest of the protocol: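 Chemiluminescent proximity assay: histidine-tag capture via nickel acceptor beads, biotin peptide via streptavidin donor beads. Protein and peptide each at 50 nM, pH 7.4, with 30 min incubations at room temperature for complex formation, compound exposure and bead binding.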

Test [23] has as its target Transient receptor potential cation channel subfamily V member 1 (Homo sapiens) (UniProt Q8NER1). As to the kind of experiment: HTS Assay for Compounds that Act as Enhancers of the Vanilloid Receptor 1 (AID 488979). Also: 0% is about no effect. A digest of the protocol:
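TRPV1-expressing cells loaded with Fluo-8 calcium dye; compounds added and calcium influx read kinetically for 3 min (agonist phase), then capsaicin at EC20 added and read 2 min more for enhancement. Fluorescence ex 480/em 520 nm.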

Test [24] addresses Thyrotropin receptor (Homo sapiens) (UniProt P16473). As to the kind of experiment: qHTS Assay for Antagonists of the Thyroid Stimulating Hormone Receptor (AID 488980). Also: 0% is about no effect. A digest of the protocol: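 Inhibition of TSH-stimulated cAMP accumulation was quantified by homogeneous time-resolved FRET in TSHR-transfected HEK293 cells. Agonist: TSH, 4 nM final (EC80).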
In test [25] the target is Thyrotropin-releasing hormone receptor (Homo sapiens) (UniProt P34981). As to the kind of experiment: qHTS for Small Molecule Agonists and Allosteric Enhancers of Human TRH Receptor: Validation Screen for Agonists (AID 493127;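 active = calcium activation more than 3 SD above the typical response in the agonist read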;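 also: intracellular calcium rise by fluo-8 fluorescence before TRH EC20 addition; 0% is about no effect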). The note with it: TRH receptor agonist cell assay; at 2 µM; stronger effect = higher value. A digest of the protocol: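 Gq-coupled calcium mobilization in TRHR cells after compound addition, monitored kinetically with fluo-8 dye on an FDSS reader.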

The target of test [26] is Galactokinase (Homo sapiens) (UniProt P51570). As to the kind of experiment: qHTS Validation Assay for Inhibitors of Human Galactokinase (GALK) (AID 493189). Also: 0% is about no effect. The procedure, abridged:
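Enzyme activity is inferred from ATP consumption: human GALK phosphorylates galactose (100 uM) using 35 uM ATP for 1 h at room temperature, and luciferase-based Kinase-Glo Plus reports unconsumed ATP.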

Test [27] can be described thus: Validation screen for small molecules that induce DNA re-replication in SW480 colon adenocarcinoma cells (AID 504364). Also: 0% is about no effect. A digest of the protocol:
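Cells are treated 48 hr with test compound, stained 40 min with Hoechst at 37 C, and scanned for nuclear fluorescence; compounds inducing re-replication increase nuclei with elevated intensity.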

The target in test [28] is Voltage-gated inwardly rectifying potassium channel KCNH2 (Homo sapiens) (UniProt Q12809). As to the kind of experiment: qHTS Assay for Small Molecule Inhibitors of the Human hERG Channel Activity (AID 588834).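 Also: top concentration of the series differs between compounds; % is scaled to controls: 0 for no effect and ±100 for the full control effect; lower thallium flux fluorescence means stronger hERG block; nearly all actives have a fitted effect of over 50% in size.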 A digest of the protocol: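 Blockade is seen as reduced FluxOR thallium-flux fluorescence in U2OS cells expressing hERG from a BacMam construct, in Opti-MEM with 2% FCS. Concentration-response data fitted to the Hill equation for AC50.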

A short description of test [29]: Primary qHTS for small molecule stabilizers of the endoplasmic reticulum resident proteome: Secreted ER Calcium Modulated Protein (SERCaMP) assay (AID 1508630). Also: % is scaled to controls: 0 for no effect and ±100 for the full control effect. A digest of the protocol: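 GLuc-SERCaMP-expressing SH-SY5Y cells, pretreated 16 h with compound, are challenged with thapsigargin to empty ER calcium stores; after 4 h, coelenterazine is added directly to the medium and luminescence is imaged.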

Sequence of Cytochrome P450 3A4 (Homo sapiens) (P08684 whole entry, looked up): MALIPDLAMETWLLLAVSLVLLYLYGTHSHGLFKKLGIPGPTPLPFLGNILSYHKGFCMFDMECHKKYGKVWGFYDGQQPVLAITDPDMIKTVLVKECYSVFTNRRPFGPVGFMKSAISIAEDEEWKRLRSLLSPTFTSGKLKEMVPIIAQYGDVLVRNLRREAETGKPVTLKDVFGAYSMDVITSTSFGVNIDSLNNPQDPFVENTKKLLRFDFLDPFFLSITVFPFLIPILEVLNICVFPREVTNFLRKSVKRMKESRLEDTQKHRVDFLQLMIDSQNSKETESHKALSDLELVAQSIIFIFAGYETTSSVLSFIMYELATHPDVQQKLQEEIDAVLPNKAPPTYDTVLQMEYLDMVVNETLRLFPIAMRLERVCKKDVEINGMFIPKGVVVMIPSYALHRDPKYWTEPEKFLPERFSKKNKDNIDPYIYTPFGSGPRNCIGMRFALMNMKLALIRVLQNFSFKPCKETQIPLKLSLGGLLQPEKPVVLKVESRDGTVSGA
Sequence of Glucocorticoid receptor (Homo sapiens) (P04150 whole entry, looked up, the tested form may be a part): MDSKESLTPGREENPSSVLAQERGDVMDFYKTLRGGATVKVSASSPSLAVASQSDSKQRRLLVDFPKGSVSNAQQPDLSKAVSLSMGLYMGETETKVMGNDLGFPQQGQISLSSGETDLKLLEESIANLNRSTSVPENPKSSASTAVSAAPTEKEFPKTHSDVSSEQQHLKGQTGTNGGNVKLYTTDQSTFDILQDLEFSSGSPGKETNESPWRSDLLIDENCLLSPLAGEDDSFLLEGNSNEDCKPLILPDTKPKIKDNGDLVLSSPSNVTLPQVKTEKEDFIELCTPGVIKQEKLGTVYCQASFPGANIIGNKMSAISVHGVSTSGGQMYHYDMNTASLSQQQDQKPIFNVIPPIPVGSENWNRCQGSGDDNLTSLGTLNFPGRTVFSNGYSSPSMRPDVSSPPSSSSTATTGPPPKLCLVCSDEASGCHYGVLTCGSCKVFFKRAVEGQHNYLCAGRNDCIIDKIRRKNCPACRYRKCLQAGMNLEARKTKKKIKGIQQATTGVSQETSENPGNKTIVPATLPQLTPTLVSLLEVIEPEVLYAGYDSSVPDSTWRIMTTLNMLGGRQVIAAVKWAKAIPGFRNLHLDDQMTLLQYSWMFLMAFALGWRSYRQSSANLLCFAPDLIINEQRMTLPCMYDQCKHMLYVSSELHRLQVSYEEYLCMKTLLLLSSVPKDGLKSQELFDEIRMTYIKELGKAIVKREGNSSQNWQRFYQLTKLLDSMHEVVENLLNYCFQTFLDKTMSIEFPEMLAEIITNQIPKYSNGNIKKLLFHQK
Sequence of Transient receptor potential cation channel subfamily V member 1 (Homo sapiens) (Q8NER1 whole entry, looked up): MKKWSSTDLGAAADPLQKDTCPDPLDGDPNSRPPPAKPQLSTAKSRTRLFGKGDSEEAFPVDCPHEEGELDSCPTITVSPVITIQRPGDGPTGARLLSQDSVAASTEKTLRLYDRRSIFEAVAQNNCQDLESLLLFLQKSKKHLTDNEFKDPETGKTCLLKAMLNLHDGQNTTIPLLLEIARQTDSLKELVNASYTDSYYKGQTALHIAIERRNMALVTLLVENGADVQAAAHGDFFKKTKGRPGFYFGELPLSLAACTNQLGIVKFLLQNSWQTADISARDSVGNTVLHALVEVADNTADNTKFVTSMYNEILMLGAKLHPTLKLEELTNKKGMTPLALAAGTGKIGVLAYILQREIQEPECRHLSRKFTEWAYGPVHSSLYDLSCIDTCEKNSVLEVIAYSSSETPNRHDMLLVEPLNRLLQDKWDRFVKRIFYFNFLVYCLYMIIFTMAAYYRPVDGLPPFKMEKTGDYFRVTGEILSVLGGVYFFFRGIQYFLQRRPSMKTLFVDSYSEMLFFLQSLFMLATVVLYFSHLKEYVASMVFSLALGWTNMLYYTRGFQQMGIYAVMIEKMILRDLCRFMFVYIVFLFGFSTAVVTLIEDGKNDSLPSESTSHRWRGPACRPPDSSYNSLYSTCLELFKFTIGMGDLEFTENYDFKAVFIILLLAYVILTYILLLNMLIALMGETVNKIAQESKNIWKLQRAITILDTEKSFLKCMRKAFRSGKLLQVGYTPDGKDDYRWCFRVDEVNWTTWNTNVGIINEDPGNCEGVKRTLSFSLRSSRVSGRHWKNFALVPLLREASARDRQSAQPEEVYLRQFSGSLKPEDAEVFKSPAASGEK
Sequence of ATP-dependent DNA helicase Q1 (Homo sapiens) (P46063 whole entry, looked up): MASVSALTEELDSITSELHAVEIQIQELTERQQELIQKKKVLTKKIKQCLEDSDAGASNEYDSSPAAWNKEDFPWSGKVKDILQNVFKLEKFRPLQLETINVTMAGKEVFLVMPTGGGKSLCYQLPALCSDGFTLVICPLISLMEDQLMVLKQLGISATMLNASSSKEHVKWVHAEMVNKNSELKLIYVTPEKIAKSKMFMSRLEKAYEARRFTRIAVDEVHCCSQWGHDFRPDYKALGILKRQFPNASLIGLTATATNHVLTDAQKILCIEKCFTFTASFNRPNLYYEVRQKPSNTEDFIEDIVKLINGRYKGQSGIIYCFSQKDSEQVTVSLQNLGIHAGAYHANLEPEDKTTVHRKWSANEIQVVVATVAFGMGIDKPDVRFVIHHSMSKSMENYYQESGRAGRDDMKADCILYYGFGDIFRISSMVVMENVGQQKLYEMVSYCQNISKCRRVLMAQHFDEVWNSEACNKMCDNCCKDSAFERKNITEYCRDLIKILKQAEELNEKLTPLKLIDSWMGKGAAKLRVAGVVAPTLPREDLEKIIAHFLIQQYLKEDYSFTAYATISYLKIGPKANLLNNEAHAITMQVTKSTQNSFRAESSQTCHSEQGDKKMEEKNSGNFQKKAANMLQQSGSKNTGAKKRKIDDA
Sequence of Galactokinase (Homo sapiens) (P51570 whole entry, looked up): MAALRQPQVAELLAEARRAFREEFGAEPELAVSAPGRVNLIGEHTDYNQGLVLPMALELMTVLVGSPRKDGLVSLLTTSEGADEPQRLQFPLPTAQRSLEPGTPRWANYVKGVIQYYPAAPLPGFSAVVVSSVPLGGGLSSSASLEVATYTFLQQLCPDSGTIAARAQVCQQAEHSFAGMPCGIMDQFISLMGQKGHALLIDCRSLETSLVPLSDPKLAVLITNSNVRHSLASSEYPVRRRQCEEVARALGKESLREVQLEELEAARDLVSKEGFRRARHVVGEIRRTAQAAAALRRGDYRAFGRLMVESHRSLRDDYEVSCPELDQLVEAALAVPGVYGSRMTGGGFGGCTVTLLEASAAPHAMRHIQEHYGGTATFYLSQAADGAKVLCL
Sequence of Thyrotropin receptor (Homo sapiens) (P16473 whole entry, looked up): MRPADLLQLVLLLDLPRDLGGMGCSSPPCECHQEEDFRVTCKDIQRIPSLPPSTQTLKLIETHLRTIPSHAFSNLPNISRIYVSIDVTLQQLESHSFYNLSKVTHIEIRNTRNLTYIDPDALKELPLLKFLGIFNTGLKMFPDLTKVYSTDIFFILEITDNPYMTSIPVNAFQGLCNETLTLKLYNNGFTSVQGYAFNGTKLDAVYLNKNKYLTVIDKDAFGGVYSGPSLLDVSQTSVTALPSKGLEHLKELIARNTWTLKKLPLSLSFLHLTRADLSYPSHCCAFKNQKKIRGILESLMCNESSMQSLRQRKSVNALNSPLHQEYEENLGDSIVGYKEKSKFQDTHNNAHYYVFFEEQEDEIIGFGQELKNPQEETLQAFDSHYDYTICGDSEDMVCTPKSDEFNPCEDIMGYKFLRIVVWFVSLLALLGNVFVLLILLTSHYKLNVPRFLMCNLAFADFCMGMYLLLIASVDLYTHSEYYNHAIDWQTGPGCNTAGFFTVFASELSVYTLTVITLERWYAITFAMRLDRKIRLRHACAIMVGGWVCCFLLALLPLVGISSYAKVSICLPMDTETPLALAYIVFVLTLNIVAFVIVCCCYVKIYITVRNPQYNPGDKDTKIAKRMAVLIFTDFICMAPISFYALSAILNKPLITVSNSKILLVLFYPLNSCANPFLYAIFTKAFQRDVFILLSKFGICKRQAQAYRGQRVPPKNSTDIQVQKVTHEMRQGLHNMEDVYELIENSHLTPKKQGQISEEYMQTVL
Sequence of M-phase phosphoprotein 8 (Homo sapiens) (Q99549 whole entry, looked up): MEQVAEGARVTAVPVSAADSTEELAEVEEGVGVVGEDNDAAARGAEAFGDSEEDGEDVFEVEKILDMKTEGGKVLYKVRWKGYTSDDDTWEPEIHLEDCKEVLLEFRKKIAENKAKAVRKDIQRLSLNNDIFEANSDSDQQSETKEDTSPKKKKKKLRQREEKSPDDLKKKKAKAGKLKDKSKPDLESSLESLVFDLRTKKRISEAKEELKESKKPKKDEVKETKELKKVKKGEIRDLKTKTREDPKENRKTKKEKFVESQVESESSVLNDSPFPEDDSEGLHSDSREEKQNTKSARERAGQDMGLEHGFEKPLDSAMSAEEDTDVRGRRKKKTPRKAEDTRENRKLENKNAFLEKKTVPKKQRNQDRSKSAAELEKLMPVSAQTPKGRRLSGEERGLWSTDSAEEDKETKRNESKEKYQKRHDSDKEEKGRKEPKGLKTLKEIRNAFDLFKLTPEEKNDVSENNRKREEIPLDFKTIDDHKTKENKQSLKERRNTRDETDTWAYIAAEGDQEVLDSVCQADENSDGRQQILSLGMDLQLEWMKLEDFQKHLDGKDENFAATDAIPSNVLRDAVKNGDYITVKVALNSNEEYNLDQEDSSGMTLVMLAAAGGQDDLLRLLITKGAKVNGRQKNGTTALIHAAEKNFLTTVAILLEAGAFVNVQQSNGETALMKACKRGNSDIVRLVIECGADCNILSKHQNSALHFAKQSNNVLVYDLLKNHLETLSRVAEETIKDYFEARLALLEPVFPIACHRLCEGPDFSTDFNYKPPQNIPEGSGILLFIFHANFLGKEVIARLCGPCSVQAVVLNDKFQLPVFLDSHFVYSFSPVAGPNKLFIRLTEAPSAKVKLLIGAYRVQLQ
Sequence of Ferritin light chain (Equus caballus) (P02791 2-175 limits assumed): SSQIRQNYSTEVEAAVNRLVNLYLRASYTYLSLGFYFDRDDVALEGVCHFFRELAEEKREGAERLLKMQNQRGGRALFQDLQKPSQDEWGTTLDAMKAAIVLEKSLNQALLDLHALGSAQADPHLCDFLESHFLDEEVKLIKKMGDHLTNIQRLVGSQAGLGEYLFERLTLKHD

As for `COc1ccc2[nH]cc(C3=CCNCC3)c2c1`, the Potency in [1] was > 46 µM (inactive); in test [2] it was > 46 µM (inactive); in [4] it was 1.26 µM (active); in [7], 6.31 µM (active). For the same compound, the result in test [3] was inactive. Further, the Potency entry in test [5] and in [6] was “inactive” in each case.

Consider `CC(O)C(C)OC(=O)[C@@H]1C[C@@H]2c3cccc4c3c(cn4C(C)C)C[C@H]2N(C)C1` (some centres not stated), for which the outcome in [8], in test [11], in test [17], in test [18], in test [23] and in test [24] was inactive. In addition, in [26], the outcome was inactive. In addition, the activity change, negative = inhibition in [9] (at 57.5 µM (top of the series)) was 2.46% (inactive). The max response was -4.58% in test [9] (measured here: cell count channel max response) and -0.261% in test [9] (measured here: lipid channel max response). Besides, the Potency result in [10], in test [19], in [20], in test [21], in test [22] and in test [27] was “inactive” in each case. Besides, the Potency entry in test [28], in test [6] and in test [29] was “inactive” each time. In addition, the Potency in test [12] was 11.2 µM (active); in test [13], 12.6 µM (active); in [14], 12.6 µM (active); in test [15], 7.94 µM (active); in test [16], 14.1 µM (active). In addition, the activation in [25] is 4% (inactive).
